PP1 inh: counter-screen for PP5 inhibitors: inhibitors of human PP1-alpha; P62136; purified PP1alpha, OMFP fluorescence; inhibition, % at 6.7 µM; actives 0.9% (n = 320,000); AID 2235;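 active = inhibition above the mean inhibition of all tested compounds plus 3 SD, computed separately for each screening campaign, cut at about 15% in these data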
PG9 binder: binds the HIV-1 gp120 antibody PG9; TR-FRET gp120-PG9 antibody binding; inhibition, % at 6.7 µM; AID 624416; actives 0.43% (n = 360,000); in the data active = inhibition above about 8.5%
GASC-1 inh: inhibitors of human GASC-1 (JMJD2C) demethylase; inhibition, % at 2.35 µM; GST-JMJD2C(1-420) H3K9me3 demethylation, DELFIA europium; Q9H3R0; actives 0.069% (n = 330,000);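 active = more than half of a compound's replicate wells show inhibition beyond 50%, single wells judged on their own value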;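 also: signal counts dimethyl H3K9 product captured on neutravidin plate; 0% = median of DMSO wells and 100% = 0.3 times that DMSO median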
Target sequence (Q9H3R0 1-420 limits assumed): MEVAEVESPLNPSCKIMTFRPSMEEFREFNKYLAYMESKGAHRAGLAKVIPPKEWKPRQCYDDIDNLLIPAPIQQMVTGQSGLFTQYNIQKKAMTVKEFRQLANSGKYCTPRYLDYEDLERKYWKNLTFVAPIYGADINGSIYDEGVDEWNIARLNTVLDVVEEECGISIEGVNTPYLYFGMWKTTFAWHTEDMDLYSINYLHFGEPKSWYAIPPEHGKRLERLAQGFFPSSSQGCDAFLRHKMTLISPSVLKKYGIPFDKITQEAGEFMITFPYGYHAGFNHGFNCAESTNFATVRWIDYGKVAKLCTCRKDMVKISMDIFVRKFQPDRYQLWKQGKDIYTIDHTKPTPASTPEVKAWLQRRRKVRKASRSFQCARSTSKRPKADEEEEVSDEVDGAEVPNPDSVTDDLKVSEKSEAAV
KLK7 zymogen act: activates the human kallikrein-7 zymogen | activation, % at 7 µM | actives 0.9% (n = 370,000) | AID 652039 | purified proKLK7, EDANS-DABCYL substrate fluorescence; 100% is mature enzyme control, 0% vehicle;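 active = activation above the mean of all tested compounds plus 3 SD, computed per campaign excluding outliers beyond control limits, cut at about 13% in these data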
PP5 inh: PP5 (human) phosphatase inhibition; inhibition, % at 6.7 µM; actives 0.18% (n = 320,000); P53041; purified PP5c, OMFP substrate fluorescence; AID 1987;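 active = inhibition above the campaign's mean inhibition across all tested compounds plus 3 SD, cut at about 9.5% in these data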;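 also: 0% = DMSO only and 100% = 100 µM cantharidin control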
Rev-erbA mod: Rev-erb alpha (human) modulation; P20393; Rev-erbα–FITC-DNA binding, fluorescence polarization, 90 min; activity, % at 10 µM; actives 0.79% (n = 370,000); AID 1259318;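 active = activity above about 14%, limit read from the data; passing the limit was not always enough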;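 also: 0% = DMSO wells with 35 nM protein and 100% = DMSO wells with 750 nM protein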
An asterisk follows results filed as active. Compounds with a hit are over-represented: about 2.8% of the library has one in this group of screens.

Screening O=C(Nc1nc2ncccn2c1-c1ccc(C(F)(F)F)cc1)c1ccc(F)cc1 returned KLK7 zymogen act 4 and Rev-erbA mod 3.
O=C(NCc1cccnc1)Nc1ccc2c(c1)OCO2 was read as PP1 inh -6, PG9 binder 0, GASC-1 inh 4, KLK7 zymogen act 0, PP5 inh 0 and Rev-erbA mod 7.
For CCCOc1ccc(/C(O)=C2\C(=O)C(=O)N(CCCOC)C23C(=O)N(C)c2ccccc23)cc1 (stereo not drawn) the results were PP1 inh 0, PG9 binder 11*, GASC-1 inh 7, KLK7 zymogen act 1, PP5 inh -2 and Rev-erbA mod 0.
CN1CCCCC(NC(=O)COCc2ccccc2)C1=O (stereo not drawn) was read as PG9 binder 0, KLK7 zymogen act 1 and Rev-erbA mod 8.
For COCCCNC(=O)c1ccc2c(=O)n(Cc3ccc4c(c3)OCO4)c(=S)[nH]c2c1 the results were PP1 inh 17*, PG9 binder 5, GASC-1 inh 18, KLK7 zymogen act -1, PP5 inh 3 and Rev-erbA mod 12.
`C[C@H]1CN(CCc2ccccc2)C(=O)[C@@H]1CC(=O)NCc1ccccc1` gave PP1 inh -2, PG9 binder -2, GASC-1 inh 61*, KLK7 zymogen act 1, PP5 inh 0 and Rev-erbA mod -4.
CCN(CC)C(=O)CC[C@H]1CC[C@]2(CCCN(Cc3ccc(OC)cc3)C2)O1 was read as KLK7 zymogen act -1 and Rev-erbA mod 6.
Screening COc1ccc2nc(Cl)c(/C=N/Nc3ccccn3)cc2c1 returned PP1 inh 16*, PG9 binder -1, GASC-1 inh -8, KLK7 zymogen act -1, PP5 inh -2 and Rev-erbA mod 0.
For CC(=O)c1ccc2c3c(cccc13)C(=O)N(c1c(C)nn(C)c1C)C2=O the results were PP1 inh 3, PG9 binder 2, KLK7 zymogen act -1, PP5 inh 2 and Rev-erbA mod 1.
`CCCCOc1ccc(NC(=O)Cn2c(=O)ccc3c(C)cc(C)nc32)cc1` gave PP1 inh 3, PG9 binder 9.0*, GASC-1 inh -2, KLK7 zymogen act 0, PP5 inh 0 and Rev-erbA mod 17.
Cc1cccc(N2C(=O)C(O)=C(C(=O)c3cccs3)C2c2ccc(Cl)cc2)n1 (stereo not drawn) was read as PP1 inh 17*, PG9 binder 5, GASC-1 inh 3, KLK7 zymogen act 0, PP5 inh 1 and Rev-erbA mod -2.
`COC(=O)C1CN(CCc2ccccc2)CCS(=O)(=O)N1Cc1ccccc1F` (stereo not drawn) gave KLK7 zymogen act 0 and Rev-erbA mod 1.
For COc1ccc(NC(=O)N(C)[C@H]2C[C@H]3c4[nH]c5ccc(-c6ccc(OC)cc6)cc5c4CCN3C(=O)[C@H]2[C@H](C)O)cc1 the results were PG9 binder 0, KLK7 zymogen act 2 and Rev-erbA mod 4.
`COC(=O)c1cc(COc2ccc3c4c(c(=O)oc3c2)CCCC4)c(C)o1` gave PP1 inh 1, PG9 binder -2, GASC-1 inh 6, KLK7 zymogen act -23, PP5 inh 1 and Rev-erbA mod 6.
CC(C)Oc1cc2oc(=O)c3c(c2cc1Cl)CCC3 was read as PP1 inh 0, PG9 binder -3, GASC-1 inh 19, KLK7 zymogen act 0, PP5 inh -1 and Rev-erbA mod 6.
`O=C(O)CCn1cc(C2CC(c3ccccc3)=NN2c2ccccc2)c(-c2ccccc2)n1` (stereo not drawn) gave PP1 inh 15*, PG9 binder 3, GASC-1 inh -11, KLK7 zymogen act -93, PP5 inh 6 and Rev-erbA mod 5.
For CC(C)C(=O)NC(c1cccc([N+](=O)[O-])c1)c1ccc2cccnc2c1O (stereo not drawn) the results were PP1 inh 17*, PG9 binder -1, GASC-1 inh -2, KLK7 zymogen act -1, PP5 inh 2 and Rev-erbA mod 0.
`O=C(N1CCC(Cc2ccccc2)CC1)n1ncc(C(O)(c2ccccc2)c2ccccc2)n1` gave Rev-erbA mod -1.
For FC(F)(F)c1cc(-c2ccco2)nc(-n2nc(C(F)(F)F)cc2C2CC2)n1 the results were PP1 inh 3, PG9 binder 1, GASC-1 inh 6, KLK7 zymogen act 0, PP5 inh 5 and Rev-erbA mod 3.
Screening CCN(C(=O)[C@@H](C)[C@@H](O)c1ccc(Cl)cc1)c1ccccc1 returned KLK7 zymogen act 0 and Rev-erbA mod 5.
CCCCn1c(NC(=O)c2ccc(F)cc2)c(C#N)c2nc3ccccc3nc21 was read as PP1 inh 5, GASC-1 inh 15 and PP5 inh 14*.
Screening CC1=C(C#N)C(=O)N(C2CCS(=O)(=O)C2)C(=O)/C1=C\c1ccco1 (stereo not drawn) returned PP1 inh 35*, GASC-1 inh 15 and PP5 inh 1.
O[C@H](CNC[C@@H](O)[C@H]1CCc2cc(F)ccc2O1)[C@@H]1CCc2cc(F)ccc2O1 was read as Rev-erbA mod 2.
CC(C)(C)c1ccc(-c2cn(C[C@H](Cc3ccccc3)n3c(=O)c4ccccc4n3Cc3ccno3)nn2)cc1 was read as KLK7 zymogen act -2 and Rev-erbA mod 2.
COc1ccc(Nc2ncnc3sc(-c4ccccc4)cc23)cc1OC was read as PP1 inh 0, PG9 binder -1, GASC-1 inh 54*, KLK7 zymogen act -150, PP5 inh 6 and Rev-erbA mod 12.
Screening CC(C)COc1ccc(-c2csc(N3CCC(C(N)=O)CC3)n2)cc1 returned Rev-erbA mod 6.
`C/C=C\C=C/C(=O)Nc1cccc(C2=NOC3(C2)C[C@@H](C(N)=O)N(C(=O)/C=C/CC)C3)c1` (stereo partly drawn) gave PP1 inh 1, GASC-1 inh 11 and PP5 inh -1.
For CCc1cc(C(=O)N=Nc2c(O)[nH]c3ccc([N+](=O)[O-])cc23)c2ccccc2n1 the results were PP1 inh 16*, PG9 binder -2, GASC-1 inh -19, KLK7 zymogen act 0, PP5 inh 1 and Rev-erbA mod 7.
O=c1[nH]c(CSc2nc3ccccc3o2)nc2c1cnn2-c1ccccc1 was read as PP1 inh 16*, PG9 binder -1, GASC-1 inh -17, KLK7 zymogen act 0, PP5 inh 1 and Rev-erbA mod 0.
O=C1/C(=C/c2ccc(F)cc2)SC(=S)N1CC(=O)N1CCCCC1c1cccnc1 (stereo not drawn) was read as PP1 inh 16*, PG9 binder -4, GASC-1 inh 13, KLK7 zymogen act 1, PP5 inh 1 and Rev-erbA mod 0.
